Measured values as given in PubChem BioAssay (EPA / NIEHS).
Records with an inconclusive call do not appear. Activity calls are given as the source filed them. Rule for the calls, unless noted: active = hit-call score of the fitted dose curve at least 0.9, where 1 is the maximum; inactive = score below 0.9.

Key:
[1] = target: Nucleoli Translocation, AR (gene 367) (UniProt P10275); experiment: UPITT_HCI_U2OS_AR_TIF2_Nucleoli_Antagonist: University of Pittsburgh U2OS Androgen Receptor-Transcriptional Intermediary Factor 2 (AR-TIF2) Antagonism High Content Imaging Assay for Nucleoli Translocation (AID 2283997; active = hit-call score of the fitted dose curve at least 0.9, where 1 is the maximum)
Procedure, shortened: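 Antagonism is read as loss of nucleolar AR-RFP signal relative to DHT, imaged in U2OS cells also carrying GFP-TIF2. Compounds screened at 20 uM final, 0.2% DMSO; primary actives retested in triplicate.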

[2] = target: Nucleoli Translocation, AR (gene 367) (UniProt P10275); experiment: UPITT_HCI_U2OS_AR_TIF2_Nucleoli_Agonist: University of Pittsburgh U2OS Androgen Receptor-Transcriptional Intermediary Factor 2 (AR-TIF2) Agonism High Content Imaging Assay for Nucleoli Translocation (AID 2283998; active = hit-call score of the fitted dose curve at least 0.9, where 1 is the maximum)
Procedure, shortened: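 U2OS cells expressing RFP-tagged human AR and GFP-tagged TIF2; red fluorescence in nucleoli quantified by high-content imaging. Primary screen at 20 uM final (0.2% DMSO); concentration-response 0.195–50 uM (0.5% DMSO), fitted upward versus DMSO.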

[3] = target: Ratio of Nucleoli Translocation and Cytoplasm, AR (gene 367) (UniProt P10275); experiment: UPITT_HCI_U2OS_AR_TIF2_Nucleoli_Cytoplasm_Ratio_Antagonist: University of Pittsburgh U2OS Androgen Receptor-Transcriptional Intermediary Factor 2 (AR-TIF2) Antagonism High Content Imaging Assay for Ratio of Nucleoli Translocation and Cytoplasm (AID 2283999; active = hit-call score of the fitted dose curve at least 0.9, where 1 is the maximum;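 note: antagonists lower the DHT-driven ratio of nucleolar to cytoplasmic red signal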)
Procedure, shortened: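 High-content imaging of red fluorescence ratio, nucleoli versus cytoplasm, in U2OS expressing AR-RFP and TIF2-GFP, fitted relative to DHT. Compounds tested once at 20 uM final, then 0.195 to 50 uM final in serial dilution.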

[4] = target: Ratio of Nucleoli Translocation and Cytoplasm, AR (gene 367) (UniProt P10275); experiment: UPITT_HCI_U2OS_AR_TIF2_Nucleoli_Cytoplasm_Ratio_Agonist: University of Pittsburgh U2OS Androgen Receptor-Transcriptional Intermediary Factor 2 (AR-TIF2) Agonism High Content Imaging Assay for Ratio of Nucleoli Translocation and Cytoplasm (AID 2284000; active = hit-call score of the fitted dose curve at least 0.9, where 1 is the maximum;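 note: hits raise the red nucleolar to cytoplasm ratio above vehicle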)
Procedure, shortened: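 Compounds tested at 20 uM final in primary screen (0.2% DMSO) and 0.195-50 uM final in dose-response (0.5% DMSO). Imaging of human U2OS cells bearing RFP-AR and GFP-TIF2; endpoint is nucleoli/cytoplasm red signal ratio, positive direction relative to DMSO.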

[5] = CCTE_Simmons_MITO_basal_resp_rate: CCTE's HepG2 Seahorse XF Respirometric Screening Assay at Basal Respiratory State, Simmons Lab (AID 2284001); details: actives raise or lower the signal
Procedure, shortened: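 Basal-phase OCR in HepG2 cells, read at 6-min intervals across a 72-min run, with test compound injected at 125 nM–100 uM final (7 points). Fitted both directions against DMSO; three biological replicates per concentration.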

[6] = CCTE_Simmons_MITO_max_resp_rate: CCTE's HepG2 Seahorse XF Respirometric Screening Assay at Maximal Respiratory State [uncoupled], Simmons Lab (AID 2284002); details: actives raise or lower the signal
Procedure, shortened: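 HepG2 oxygen consumption measured on Seahorse XF after FCCP uncoupling, following test compound injection; 7 concentrations from 125 nM to 100 uM final. Readings every 6 min over 72 min, three biological replicates; bidirectional fit versus DMSO.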

[7] = CCTE_Simmons_MITO_inhib_resp_rate: CCTE's HepG2 Seahorse XF Respirometric Screening Assay at Inhibited Respiratory State [full ETC block], Simmons Lab (AID 2284006); details: actives raise or lower the signal
Procedure, shortened: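 This endpoint is the respiration rate remaining after rotenone/antimycin A block, in HepG2 cells on a Seahorse XF96. Chemicals spanned 125 nM–100 uM final, in three biological replicates. OCR was read every 6 minutes for 72 minutes and compared with DMSO vehicle.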

[8] = CCTE_Simmons_MITO_viability: CellTiter-Glo Viability Assessment for CCTE's HepG2 Seahorse XF Respirometric Screening Assay [post-hoc], Simmons Lab (AID 2284007; active = hit-call score of the fitted dose curve at least 0.9, where 1 is the maximum;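 for AC50: cells exposed to chemical for 90 min before the ATP read; actives lower ATP signal relative to DMSO baseline meaning reduced viability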)
Procedure, shortened: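 Luciferase-coupled ATP read-out after the Seahorse run: HepG2 cells treated 90 minutes with test chemical, 7-point series of 125 nM–100 uM final, in triplicate biological runs. Vehicle DMSO; dichlone as positive control over 8 concentrations.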

[9] = CCTE_Shafer_MEA_acute_spike_number: CCTE's Neural Acute Assay for Total Number of Spikes, Shafer Lab (AID 2284008);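 for AC50: curve fitted for decrease in spike count so AC50 reflects inhibitors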
Procedure, shortened: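 Rat primary cortical neurons on 48-well MEA plates, DIV 13 or 15, at 37 C. 40 min baseline then 40 min with compound (0.03-40 uM); spikes detected at 8x rms noise, expressed as percent change from baseline.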

[10] = CCTE_Shafer_MEA_acute_firing_rate_mean: CCTE's Neural Acute Assay for Mean Firing Rate, Shafer Lab (AID 2284009);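 note: analyzed for loss of signal so actives lower firing rate relative to DMSO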
Procedure, shortened: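 Primary rat cortical neurons on 16-electrode MEA wells were exposed on DIV 13 or 15 to compound (0.03-40 uM). Spike counts per recording time, averaged over electrodes, were compared between 40-min baseline and 40-min post-exposure recordings as percent change.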

[11] = CCTE_Harrill_HTTr_Viability_MCF7: CCTE's 6-hour Cell Viability Assessment for the High-Throughput Transcriptomics (HTTr) Platform, in MCF-7 cells cultured in DMEM + 10% fetal bovine serum, Harrill Lab (AID 2284010)
Procedure, shortened: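 Propidium iodide exclusion, imaged by high-content analysis, gauged viability after a six-hour exposure across eight concentrations. Cells were MCF-7 grown in DMEM with 10% fetal bovine serum; fits run in both directions against DMSO.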

[12] = CCTE_Harrill_HTTr_Apoptosis_MCF7: CCTE's 6-hour Apoptosis Assessment for the High-Throughput Transcriptomics (HTTr) Platform, in MCF-7 cells cultured in DMEM + 10% fetal bovine serum, Harrill Lab (AID 2284011)
Procedure, shortened: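 MCF-7 cells in DMEM + 10% FBS exposed 6 h to chemicals over an eight-point dilution series. Caspase-3/7 activation imaged by high-content CellEvent Green staining; fitted bidirectionally versus DMSO.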

[13] = CCTE_Shafer_MEA_acute_burst_number: CCTE's Neural Acute Assay for Single-Electrode Bursts, Shafer Lab (AID 2284013)
Procedure, shortened: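 Primary rat cortical neurons on 16-electrode MEA wells, DIV 13 or 15, exposed to compound (0.03-40 uM; ≥3 wells); 40-min recordings at 37 C before and after treatment. Burst count expressed as percent change from baseline, DMSO as negative control.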

[14] = CCTE_Shafer_MEA_acute_burst_duration_mean: CCTE's Neural Acute Assay for Mean Burst Duration, Shafer Lab (AID 2284014);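 note: hits are decreases in mean burst duration relative to DMSO controls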
Procedure, shortened: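 Mean burst duration was compared between a 40 min baseline and a 40 min recording in the presence of compound (0.03-40 uM, 37 C), giving percent change per well. Cultures were rat cortical neurons at DIV 13 or 15; wells needed ≥10 active electrodes.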

[15] = CCTE_Shafer_MEA_acute_per_burst_spike_number_mean: CCTE's Neural Acute Assay for Average Number of Spikes Per Burst, Shafer Lab (AID 2284015);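 note: hits are decreases in mean spikes per burst versus baseline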
Procedure, shortened: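 Percent change in mean spikes per single-electrode burst is compared between a 40 min baseline and a 40 min recording with compound (0.03-40 uM). Cultures were rat cortical neurons on MEA plates at DIV 13 or 15, recorded at 37 C, with DMSO as the negative control.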

[16] = CCTE_Shafer_MEA_acute_interburst_interval_mean: CCTE's Neural Acute Assay for Mean Interburst Interval, Shafer Lab (AID 2284016);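 note: percent change of mean interburst interval versus each well's own pre-dose baseline; curves fitted for decrease in interburst interval relative to DMSO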
Procedure, shortened: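 Percent change in mean single-electrode interburst interval was calculated per well from 40 min recordings before and after compound (0.03-40 uM). Recordings were made at 37 C on rat cortical cultures at DIV 13 or 15, with spikes detected at 8x rms threshold.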

[17] = CCTE_Harrill_HTTr_CellCount_MCF7: CCTE's Cell Proliferation Assessment for the High-Throughput Transcriptomics (HTTr) Platform, Harrill Lab (AID 2284012; active = hit-call score of the fitted dose curve at least 0.9, where 1 is the maximum;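 note: cells exposed to compound for six hours; intended direction is loss of nuclei count meaning fewer cells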)
Procedure, shortened: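 Cell count from high-content imaging of Hoechst-labeled nuclei serves as viability/growth readout. Chemicals were applied to MCF-7 cells in eight concentrations for six hours, with fitting in both directions relative to DMSO.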

Chain of Nucleoli Translocation, AR (gene 367) (P10275 whole entry, looked up): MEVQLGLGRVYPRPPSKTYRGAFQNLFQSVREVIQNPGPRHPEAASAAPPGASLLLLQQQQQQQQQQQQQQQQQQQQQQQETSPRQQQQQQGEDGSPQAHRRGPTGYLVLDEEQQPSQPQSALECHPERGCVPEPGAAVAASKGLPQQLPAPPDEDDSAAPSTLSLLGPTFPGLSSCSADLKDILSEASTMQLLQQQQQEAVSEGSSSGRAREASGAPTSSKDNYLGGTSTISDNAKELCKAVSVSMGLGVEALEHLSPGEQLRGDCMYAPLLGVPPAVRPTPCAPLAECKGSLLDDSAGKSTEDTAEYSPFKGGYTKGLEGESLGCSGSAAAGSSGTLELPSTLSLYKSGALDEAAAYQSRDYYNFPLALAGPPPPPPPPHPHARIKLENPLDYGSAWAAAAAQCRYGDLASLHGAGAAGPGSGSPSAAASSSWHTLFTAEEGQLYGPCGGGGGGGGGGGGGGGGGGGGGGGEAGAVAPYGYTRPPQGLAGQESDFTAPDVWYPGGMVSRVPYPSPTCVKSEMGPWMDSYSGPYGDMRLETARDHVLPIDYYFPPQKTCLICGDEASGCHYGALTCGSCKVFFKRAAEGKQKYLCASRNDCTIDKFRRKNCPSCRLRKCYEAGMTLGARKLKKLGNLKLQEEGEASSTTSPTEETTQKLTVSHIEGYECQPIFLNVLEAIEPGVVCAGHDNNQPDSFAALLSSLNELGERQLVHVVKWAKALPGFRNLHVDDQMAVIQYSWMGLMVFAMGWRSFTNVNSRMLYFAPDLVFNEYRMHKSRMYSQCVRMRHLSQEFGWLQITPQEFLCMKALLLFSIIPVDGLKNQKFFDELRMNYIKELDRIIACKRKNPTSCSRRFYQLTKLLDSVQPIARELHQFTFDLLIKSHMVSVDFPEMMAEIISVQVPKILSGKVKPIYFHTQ
Chain of Ratio of Nucleoli Translocation and Cytoplasm, AR (gene 367) (P10275 whole entry, looked up): as above

Cc1c2ccccc2c(C)c2c1ccc1ccccc12
AC50 [1]: 50 µM (active) | outcome [2]: inactive | outcome [3]: inactive | outcome [4]: inactive | AC50 [5]: 17.1 µM (active) | AC50 [6]: 26.1 µM (active) | outcome [7]: inactive | AC50 [8]: 19.4 µM (active) | AC50 [9]: 20 µM (active) | AC50 [10]: 20 µM (active) | outcome [11]: inactive | outcome [12]: inactive | outcome [13]: inactive | outcome [14]: inactive | outcome [15]: inactive | AC50 [16]: 7.49 µM (active)

O=C1CCC(C2CCCCC2)CC1
outcome [5]: inactive | outcome [6]: inactive | outcome [7]: inactive | outcome [8]: inactive | outcome [11]: inactive | outcome [12]: inactive | outcome [17]: inactive

Cc1cc2c(cc1C(F)(F)F)N(C(=O)Nc1ccc(Oc3cccnc3C)nc1)CC2
outcome [5]: inactive | AC50 [6]: 10.9 µM (active) | outcome [7]: inactive | outcome [8]: inactive | outcome [9]: inactive | outcome [10]: inactive | outcome [11]: inactive | outcome [12]: inactive | outcome [13]: inactive | outcome [14]: inactive | outcome [15]: inactive | outcome [16]: inactive

CCCCCCCCOC(=O)c1cc(O)c(O)c(O)c1
AC50 [5]: 13.6 µM (active) | AC50 [6]: 11.5 µM (active) | outcome [7]: inactive | AC50 [9]: 4.46 µM (active) | AC50 [10]: 4.46 µM (active) | outcome [11]: inactive | outcome [12]: inactive | AC50 [13]: 4.91 µM (active) | outcome [14]: inactive | outcome [15]: inactive | outcome [16]: inactive

O=C(O)Cc1cc(I)c(Oc2ccc(O)c(I)c2)c(I)c1
AC50 [5]: 27 µM (active) | AC50 [6]: 50 µM (active) | outcome [7]: inactive | outcome [8]: inactive | outcome [11]: inactive | outcome [12]: inactive

O=C(O)Cn1c(=O)n(Cc2ccc(Br)cc2F)c(=O)c2ccc(Cl)cc21
outcome [1]: inactive | outcome [2]: inactive | outcome [3]: inactive | outcome [4]: inactive | outcome [11]: inactive | outcome [12]: inactive

CCCCCCCCCC(=O)O
outcome [1]: inactive | outcome [3]: inactive | outcome [4]: inactive | AC50 [5]: 23.2 µM (active) | outcome [6]: inactive | outcome [7]: inactive | outcome [8]: inactive | outcome [11]: inactive | outcome [12]: inactive

CN(C)C(=O)C1(N2CCCCC2)CCN(CC[C@@]2(c3ccc(Cl)c(Cl)c3)CN(C(=O)c3ccccc3)CCO2)CC1
outcome [5]: inactive | outcome [6]: inactive | outcome [7]: inactive | AC50 [9]: 3.26 µM (active) | AC50 [10]: 3.28 µM (active) | outcome [11]: inactive | outcome [12]: inactive | outcome [17]: inactive | AC50 [13]: 2.11 µM (active) | AC50 [14]: 1.81 µM (active) | AC50 [15]: 2.5 µM (active) | outcome [16]: inactive

O=C(Nc1ccc(Cl)cc1)Nc1ccc(Cl)c(Cl)c1
AC50 [1]: 5.24 µM (active) | outcome [3]: inactive | outcome [4]: inactive | outcome [11]: inactive | outcome [12]: inactive

CCCCCCCCCCCC[N+](C)(C)C
AC50 [6]: 37.8 µM (active) | outcome [7]: inactive | outcome [8]: inactive
